Results filed as inconclusive are left out. A call without a number means that no potency is given here. Calls of active or inactive are those of the source. The call rests on the fitted dose curve; in most records, active means well fitted cell-killing curve with a large enough effect in the repeat runs (not every such curve was filed as active); inconclusive means weak or mixed curves, or effect the other way; inactive means no such curve, though single readings can be large or run the other way.
test: qHTS assay to identify small molecule antagonists of the farnesoid-X-receptor (FXR) signaling pathway - cell viability counter screen (AID 743221); conditions: FXR-bla HEK293T viability, CellTiter-Glo luminescence, 16 h; series mostly up to 62.6 µM; further: nearly all actives have a fitted effect of over 50% in size
Excerpt: National Center for Advancing Translational Sciences [NCATS]
NIH Chemical Genomics Center [NCGC]
U.S. Environmental Protection Agency [EPA]
National Institutes of Environmental Health Sciences [NIEHS]
National Toxicology Program [NTP]
U.S. Food and Drug Administration [FDA]
The farnesoid-X-receptor (FXR), a nuclear hormone receptor, is highly expressed in liver, intestine, kidney and adrenal cortex. Natural ligands of FXR are the bile acids (Cholic acid, Chenodeoxy cholic acid etc). FXR is an important regulator of diverse metabolic pathways, including the bile acid homeostasis, lipid and glucose metabolisms. FXR regulates the expression of target genes by binding either as a monomer or as a heterodimer with the retinoid X receptor (RXR). Numerous studies have reported that FXR exerts protective function during cholestasis, diabetes, liver regeneration, and cancer. To identify compounds that inhibit FXR signaling, GeneBLAzer FXR-UAS-bla HEK 293T cell line (Invitrogen, Carlsbad, CA) containing a beta-lactamase reporter gene under the control of a UAS response element was used to screen the Tox21 10K compound library. The cytotoxicity of the Tox21 compound library against the FXR-bla cell line was tested in parallel by measuring the cell viability using CellTiter-Glo assay in the same wells.
Tox21 Assay Protocol Summary:
FXR-bla cells were dispensed at 5000 cells/5uL/well in 1536-well black wall/clear bottom plates using a Multidrop Combi (Thermo Fisher Scientific, Waltham, MA) dispenser. After the assay plates were incubated at 37 C and 5% CO2 for 5 h, 23 nL of compounds dissolved in DMSO, positive controls or DMSO only was transferred to the assay plate by a Pintool station (Kalypsys, San Diego, CA), followed by addition of 1 uL Chenodeoxycholic acid (50 uM, final concentration in the wells). The assay plates were incubated at 37C for 16 h. After 1 uL of LiveBLAzerTM B/G FRET substrate was added using a Bioraptr Flying Reagent Dispenser (FRD) workstation (Beckman Coulter, Indianapolis, IN), the plates were incubated at room temperature for 2 h, and fluorescence intensity was measured by an Envision plate reader (PerkinElmer, Shelton, CT). For cell viability readout that measures cytotoxicity, 4uL/well of CellTiter-Glo reagent was added into the assay plates using a Bioraptr FRD. After 30 min incubation at room temperature, the luminescence intensity in the plates was measured using a ViewLux plate reader (PerkinElmer).
Potency means the concentration at half of the fitted maximal effect.

| Structure (SMILES) | Potency |
| --- | --- |
| CCCCCCCCCCCCC(=O)O | inactive |
| CCCCCCCC/C=C\CCCCCCCC(N)=O | inactive |
| CN(C)CC/C=C1\c2ccccc2COc2ccccc21 | inactive |
| C#CCOC(=O)[C@@H](C)Oc1ccc(Oc2ncc(Cl)cc2F)cc1 | inactive |
| CN(C)CCCNCCCN | inactive |
| CCCCCCCCCC=O | inactive |
| CCCCCc1ccc(N)cc1 | inactive |
| Cc1ccc(C(N)=O)cc1N | inactive |
| CCCCCCOC(=O)CCC | inactive |
| CC(=O)N(CC(=O)N(C)C)c1ccccc1 | inactive |
| CCN(CC)CCNC(C(=O)OCCC(C)C)c1ccccc1 (stereo not given) | inactive |
| C=CC(=O)OCCOC(=O)CCC(=O)O | inactive |
| CCN(CC)CCOC(=O)C1(c2ccccc2)CCCC1 | inactive |
| COc1ccccc1OC(=O)Oc1ccccc1OC | inactive |
| c1ccc(OCc2ccc(CCCN3CCOCC3)cc2)cc1 | inactive |
| O=S1(=O)N=C(O)c2ccccc21 | inactive |
| Nc1cnn([C@@H]2O[C@H](CO)[C@@H](O)[C@H]2O)c(=O)n1 | inactive |
| Cn1c(=O)c2c(ncn2CC(O)CO)n(C)c1=O (stereo not given) | inactive |
| CCCCC(CC)COCCCN (stereo not given) | inactive |
| Nc1ccc(C(=O)N2CC3CC(CN(Cc4ccccc4)C3)C2)cc1 | inactive |

| Structure (SMILES) | Potency |
| --- | --- |
| C=C(C)C(=O)OC(C)C | inactive |
| CC(C(=O)O)c1ccc(-c2ccccc2)c(F)c1 (stereo not given) | inactive |
| CCCCCCCCCCCCCCCBr | inactive |
| CCOC(=O)CC(=O)c1cc(F)c(Cl)nc1Cl | inactive |
| O=[N+]([O-])c1cccc(Cl)c1Cl | inactive |
| CCC(=O)OC(C)(C)C1CC=C(C)CC1 (stereo not given) | inactive |
| CCCCCCCCCCCCCCCCCBr | inactive |
| CC(C)(Oc1ccc(Cl)cc1)C(=O)OCCCOC(=O)C(C)(C)Oc1ccc(Cl)cc1 | inactive |
| O=C(O)C(c1ccc(Cl)cc1)c1ccc(Cl)cc1 | inactive |
| CCOC(=O)[C@H](CCc1ccccc1)N[C@H]1CCc2ccccc2N(CC(=O)O)C1=O | 29.8 µM (active) |
| NC(N)=NN=C(/C=C/c1ccc([N+](=O)[O-])o1)/C=C/c1ccc([N+](=O)[O-])o1 | 23.7 µM (active) |
| Cn1sccc1=O | inactive |
| CC1(C)CCC(C)(C)c2cc(NC(=O)c3ccc(C(=O)O)cc3)ccc21 | inactive |
| CCCCOC(=O)c1ccccc1C(=O)OCC(CC)CCCC (stereo not given) | inactive |
| CCCCCCCCN(C)C | inactive |
| CCCCCCc1ccc(N)cc1 | inactive |
| N#Cc1c(F)cccc1F | inactive |
| Cc1cc(CC(=O)O)c(C)n1-c1ccc(Cl)cc1 | inactive |
| CCCCCC(CO)CCC (stereo not given) | inactive |
| CN(C(=O)CCCOc1ccc2[nH]c(=O)ccc2c1)C1CCCCC1 | inactive |

Reference: PubChem BioAssay (Tox21)
